Test results reported in PubChem BioAssay (NCI).
This is part of a sample that, as a whole, favours compounds with a hit. Of some 83,000 tested, about 20% had one in any assay.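 96-well plates, one dose, 48 hours. Percent growth reported; active if below 10.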 The source made the active and inactive calls.

What was measured:
Test in all cases: NCI-60 one-dose screen, 48 h (100 = growth as untreated, 0 = no growth, -100 = all killed)
Settings in all cases: 10 µM unless noted
[1] = tested on: T-47D breast
[2] = tested on: BT-549 breast
[3] = tested on: MDA-MB-435 melanoma
[4] = tested on: SW-620 colon
[5] = tested on: MCF7 breast
[6] = tested on: HCT-116 colon
[7] = tested on: KM12 colon
[8] = tested on: HCC-2998 colon

Measured: growth

Cc1ccc(S(=O)(=O)N2CCCC2CO)cc1 (stereo not drawn)
inactive: [1] 100% | [2] 86.6% | [3] 111% | [4] 96.8% | [5] 91.3% | [6] 96.8% | [7] 104%

CC(C)(C)n1cc(-c2ccnc(NCCNS(=O)(=O)c3cccc(F)c3)c2)c(-c2ccccc2)n1
inactive: [1] 44.2% | [2] 93% | [3] 99.8% | [4] 94.2% | [5] 67.8% | [6] 79% | [8] 91% | [7] 93.5%

COc1cc2c(c(OC)c1OC)C(=O)CC(c1cccc(NC(=O)c3ccc(Br)cc3)c1)O2 (stereo not drawn)
active: [3] -18.3%
inactive: [1] 10% | [2] 15.7% | [4] 25.4% | [5] 23.4% | [6] 23.4% | [8] 72.7% | [7] 31.6%

CN(C)CCCn1c2c(c3ncccc3c1=O)C(=O)c1ccccc1-2
inactive: [1] 47.8% | [2] 67.3% | [3] 64% | [4] 24% | [5] 11.8% | [6] 11.2% | [8] 63.9% | [7] 40.9%

Cc1cccnc1NC(=S)Nc1ncccc1C
inactive: [1] 99.7% | [2] 96.1% | [3] 83.9% | [4] 111% | [5] 82.9% | [6] 101% | [7] 107%

O=C(Nc1cccnc1Nc1ccc(F)cc1)c1cn(Cc2cccc(Oc3ccccc3)c2)nn1
inactive: [1] 65.4% | [2] 69.8% | [4] 56.5% | [5] 40.1% | [6] 68.8% | [8] 84.8% | [7] 55.9%
active: [3] -32.4%

COc1ccc(/C=C2\COc3ccc(O)c(O)c3C2=O)cc1
active: [1] 6.94% | [2] -6.78% | [4] 6.34% | [7] 8.91%
inactive: [3] 11% | [5] 19% | [6] 10.8% | [8] 50.7%

COC(=O)CCC(=O)C(=O)OC
inactive: [1] 61.3% [10 mM] | [3] 29.2% [10 mM] | [4] 29.9% [10 mM] | [5] 49.8% [10 mM]
active: [2] -12.2% [10 mM] | [6] 9.17% [10 mM] | [8] -38.5% [10 mM] | [7] 2.17% [10 mM]

O=C1N[C@@H]2NC(=[N+]3CCOCC3)N[C@@H]2N1
inactive: [1] 101% | [2] 110% | [3] 105% | [4] 98.8% | [5] 95.9% | [6] 104% | [8] 108% | [7] 107%

CN1CCN(c2ccc(C(=O)Nc3cccc(C#Cc4cccc5[nH]nc(N)c45)c3)cc2C(F)(F)F)CC1
active: [1] -48.3% | [3] -88.8% | [4] -73.5% | [5] -71.6% | [6] -83.4% | [8] -75.1% | [7] -57%
inactive: [2] 71.4%

O=C(Cc1ccccc1)Nc1nc(O)c(/C=C2\C(=O)C=Cc3ccccc32)s1
inactive: [1] 90% | [2] 98.9% | [3] 101% | [4] 95.7% | [5] 101% | [6] 90.1% | [7] 106%

C#CCn1cnc2c(Nc3cccc(NC(=O)C=C)c3)ncnc21
inactive: [1] 72% | [2] 71.5% | [3] 82.6% | [4] 99.6% | [5] 80.1% | [6] 85.1% | [8] 105% | [7] 96.3%

CC(=O)OCc1nc(C#N)c(N(C)C)o1
inactive: [1] 83.9% | [2] 91.2% | [3] 100% | [4] 101% | [5] 92.9% | [6] 93.4% | [8] 97% | [7] 110%

c1ccc(CNc2c3ccccc3nc3ccccc23)cc1
active: [6] 8.4%
inactive: [1] 37.7% | [2] 72.8% | [3] 42.8% | [4] 24.5% | [5] 12% | [8] 38.2% | [7] 30.5%

O=C(Nc1cc(Cl)ccc1O)c1ccc(Nc2ccnc(C(F)(F)F)c2)cc1
inactive: [2] 34.5% | [3] 51.9% | [4] 40.2% | [5] 22.3% | [6] 16% | [8] 35.1% | [7] 22.4%
active: [1] 4.61%

COC(=O)/C(CCC=C(C)C)=C1\[C@@H](OC(C)=O)C[C@@]2(C)[C@H]1C[C@@H](O)[C@H]1[C@@]3(C)CC[C@H](NCCN)[C@@H](C)[C@@H]3CC[C@@]12C
inactive: [1] 83.2% | [2] 84.8% | [3] 93.6% | [4] 85.4% | [5] 72.3% | [6] 36.8% | [7] 88.9%

O=C(CCCCC1CCSS1)Nc1ncnc2n[nH]c(-c3ccc(Oc4ccccc4)cc3)c12 (stereo not drawn)
inactive: [1] 73.7% | [2] 118% | [4] 111% | [5] 43.2% | [6] 36.7% | [8] 103% | [7] 70.5%
active: [3] -28.4%

COc1ccc(-c2nc(/C=C3\SC(=NCc4ccccc4)NC3=O)c3ccccn23)cc1
active: [1] -67% | [2] -92.9% | [3] -4.34% | [4] -55.5% | [5] -62.2% | [6] -97.2% | [7] -78%

O=c1oc2ccccc2cc1C1=NN=C(SCc2ccccc2)SC1
inactive: [1] 85.5% | [2] 102% | [3] 107% | [4] 106% | [5] 94.3% | [6] 99.1% | [8] 109% | [7] 99.7%

Cn1cc(-c2csc(-c3ccc(Cl)cc3)n2)c2cccnc21
active: [1] -23.5% [100 µM] | [2] -38.1% [100 µM] | [3] -6.61% [100 µM] | [4] -62% [100 µM] | [5] -35.2% [100 µM] | [6] -62% [100 µM] | [8] -91.9% [100 µM] | [7] -82.4% [100 µM]

N#Cc1c(-c2ccc(Cl)cc2)nc(NN=Cc2cccc(O)c2)nc1N1CCOCC1
inactive: [1] 64.6% | [2] 73.1% | [3] 87% | [4] 64.8% | [5] 60.1% | [6] 57.9% | [8] 103% | [7] 81%

N#Cc1nc(-c2ccccc2)oc1S(=O)(=O)N1CCOCC1
inactive: [1] 65.4% | [2] 86.6% | [3] 89.4% | [4] 56.6% | [5] 32.5% | [6] 19.9% | [8] 104% | [7] 97.8%

COc1cc(-c2csc(NC(=O)c3cc(-n4cnc(C)c4)cc(C(F)(F)F)c3)n2)cc(OC)c1OC
inactive: [1] 23.5% | [2] 47.4% | [3] 74.8% | [4] 77.9% | [5] 61.8% | [6] 40.4% | [8] 83.9% | [7] 56.4%

O=C1Nc2ccccc2[C@]12CC(c1ccccc1)=NN2
active: [3] -1.7%
inactive: [1] 66.6% | [2] 59.3% | [4] 23.4% | [5] 29.5% | [6] 26.2% | [8] 65% | [7] 31.9%

Cc1cc(Cl)ccc1NC(=O)c1cc2ccccc2cc1O
active: [5] 2.86% | [6] 7.95% | [7] 7.04%
inactive: [1] 12.6% | [2] 26.6% | [3] 30.1% | [4] 11.2% | [8] 15%

CCOC(=O)Cn1c(O)c(N=Nc2ccc(S(N)(=O)=O)cc2)c2cc(Br)ccc21
inactive: [1] 78.1% | [2] 119% | [3] 92% | [4] 62.7% | [5] 84% | [6] 13.9% | [8] 95.5% | [7] 70.7%

CN(C)CCCC1(c2ccc(F)cc2)OCc2cc(-c3cncc4ccccc34)ccc21 (stereo not drawn)
active: [3] 8.32% | [8] 7.15%
inactive: [1] 55.9% | [2] 76.8% | [4] 34.2% | [5] 23.5% | [6] 22.5% | [7] 34.5%

C[C@H](NC(=O)[C@@H](C)N)[C@H](Oc1ccc2c(cnn2-c2ccc(F)cc2)c1)c1ccc2c(c1)OCCO2
inactive: [1] 36.2% | [2] 32.9% | [3] 45.4% | [4] 62% | [5] 46.4% | [6] 38.6% | [8] 28.1% | [7] 36.1%

CCOC(=O)c1c2c(n3ccc(C)cc13)C(=O)c1ccccc1C2=O
inactive: [1] 92.7% | [2] 77.2% | [3] 108% | [4] 89.2% | [5] 82.5% | [6] 76.5% | [8] 101% | [7] 94.1%

OB(O)c1cccc(-c2nc3ccc4[nH]ncc4c3c3c2CCCC3)c1
inactive: [1] 66.6% | [2] 35.5% | [3] 45.3% | [4] 29.9% | [5] 70.1% | [6] 25% | [8] 77.3% | [7] 36.1%

N#Cc1c(-c2cccs2)cc(-c2cccnc2)[nH]c1=O
inactive: [1] 103% | [2] 102% | [3] 102% | [4] 101% | [5] 92.4% | [6] 104% | [8] 114% | [7] 106%
